B2AR arrestin = qHTS assay of beta-arrestin-biased ligands of beta2-adrenergic receptor. AID 492947, 2010. Beta-2 adrenergic receptor (Homo sapiens), P07550. actives 0.02% (n = 330,000). beta-arrestin recruitment to beta2AR, cell-based reporter. Potency, µM (highest dose often 46.1 µM), hits mostly activators; note: nearly all actives have a fitted effect of over 65% in size
VP16 counter = VP16 counterscreen qHTS for inhibitors of ROR gamma transcriptional activity; Drosophila S2 Gal4-VP16 UAS-luciferase, luminescence, 20 h; Potency, µM (series often up to 53.6 µM), usual class: inhibitors; actives 3.5% (n = 310,000); AID 2546, 2010;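 note: Gal4-VP16 expression switched on by copper sulfate through the metallothionein promoter; nearly all actives have a fitted effect of over 50% in size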
TSHR antagonist = Antagonists of the Thyroid Stimulating Hormone Receptor: HTS campaign; activity change, negative = inhibition, % at 11.5 µM; actives 0.2% (n = 330,000); AID 504810, 2011; TSHR-expressing cells, TSH-stimulated cAMP HTRF, 2 h; stronger effect = lower value;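 active = activity change below a set negative limit, meaning inhibition stronger than a set level, cut at about -70% in these data; inconclusive = activity change between two set negative limits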
Target sequence (P16473 whole entry, looked up): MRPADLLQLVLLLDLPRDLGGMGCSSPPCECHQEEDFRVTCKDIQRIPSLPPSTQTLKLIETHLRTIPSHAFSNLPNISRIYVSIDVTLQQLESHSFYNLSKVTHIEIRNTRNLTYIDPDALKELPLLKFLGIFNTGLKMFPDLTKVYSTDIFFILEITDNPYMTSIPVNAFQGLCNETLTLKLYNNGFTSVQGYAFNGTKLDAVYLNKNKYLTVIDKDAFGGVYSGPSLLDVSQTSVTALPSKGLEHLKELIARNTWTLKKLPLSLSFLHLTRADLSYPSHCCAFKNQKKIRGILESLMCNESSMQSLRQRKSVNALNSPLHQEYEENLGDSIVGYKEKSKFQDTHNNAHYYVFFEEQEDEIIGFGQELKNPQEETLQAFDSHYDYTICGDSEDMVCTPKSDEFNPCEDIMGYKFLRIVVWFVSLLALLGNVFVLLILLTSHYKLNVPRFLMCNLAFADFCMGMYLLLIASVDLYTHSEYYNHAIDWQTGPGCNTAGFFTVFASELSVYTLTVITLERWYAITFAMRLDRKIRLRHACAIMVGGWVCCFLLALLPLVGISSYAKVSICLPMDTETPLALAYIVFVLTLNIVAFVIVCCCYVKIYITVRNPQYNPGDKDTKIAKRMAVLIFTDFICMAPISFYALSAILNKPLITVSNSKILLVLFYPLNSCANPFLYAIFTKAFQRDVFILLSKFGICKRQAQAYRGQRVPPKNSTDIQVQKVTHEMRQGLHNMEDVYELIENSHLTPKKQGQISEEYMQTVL
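TSHR-expressing cells were treated with compounds, then stimulated with TSH at EC80 (4nM final) for 2 hours at 37 deg C. Cellular cAMP was measured by HTRF competition between lysate cAMP and cAMP-d2 for a cryptate-labelled anti-cAMP antibody.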
ELG1 repair inh = qHTS screen for small molecules that inhibit ELG1-dependent DNA repair in human embryonic kidney (HEK293T) cells expressing luciferase-tagged ELG1. HEK293T ELG1-luciferase reporter, luminescence, 16 h; DNA damage induced by 5-fluorouridine. Potency, µM (highest dose often 46.1 µM), actives largely listed as inhibitors. actives 2.3% (n = 330,000). AID 504467, 2011; note: nearly all actives have a fitted effect of over 55% in size
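In this reporter screen, reduction of luminescence relative to DMSO vehicle indicated activity. Compounds and 5-fluorouridine were added together to 2,000 cells per well, incubated for 16 hr at 37 °C, then developed with ONE-Glo.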
RORg inh = qHTS for inhibitors of ROR gamma transcriptional activity | Drosophila S2 Gal4-RORgamma UAS-luciferase reporter, 20 h | Potency, µM (highest dose often 53.6 µM), most hits filed as inhibitors | actives 5.4% (n = 310,000); note: nearly all actives have a fitted effect of over 60% in size
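In this cell-based reporter format, copper sulfate (700 uM final) drives Gal4–ROR gamma fusion expression from a metallothionein promoter in Drosophila Schneider cells; compounds preincubated 1 hr, reporter read after 20 hr at ambient temperature.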
Large screens that a line does not name were inactive. The list is not random: actives were taken first. Their share in the collection is about 7.5%. Unless noted, calls come from the whole dose curve; as a rule, active = well fitted curve in the direction sought with a large enough effect; inconclusive = small, poorly fitted or top-dose-only effect, or another doubt; inactive = no such curve, though single readings can be large; an effect the other way counts as inactive or inconclusive.

CC(C)(C)C1=CC(=O)C(N2CCOCC2)=CC1=O	VP16 counter inconclusive, RORg inh 10µM
O=c1c(-c2ccc(Cl)cc2)nc2cnc(N3CCOCC3)nc2n1C1CC1	none (no result: B2AR arrestin, TSHR antagonist, ELG1 repair inh)
CCN(CC(=O)Nc1cccc(Br)c1)Cc1nc2ccccc2c(=O)[nH]1	VP16 counter 7.1µM, RORg inh 4µM
O=[N+]([O-])c1ccc(N2CCN(C(=S)Nc3ccc(F)cc3F)CC2)cc1	VP16 counter inconclusive, ELG1 repair inh inconclusive, RORg inh 13µM
O=C(CCc1nc2ccccc2c(=O)[nH]1)Nc1ccc(F)c([N+](=O)[O-])c1	ELG1 repair inh inconclusive
COc1cc(/C=C2/SC(=O)N(Cc3ccccc3)C2=O)ccc1OCc1ccncc1	ELG1 repair inh 10µM
COc1ccc(-c2csc(NC(=O)C3CCN(c4ncnc5sc(C)c(C)c45)CC3)n2)cc1OC	TSHR antagonist -77, ELG1 repair inh 5.2µM (no result: VP16 counter, RORg inh)
C/C(=N\NC(=O)COc1ccccc1-c1ccccc1)c1ccccn1	VP16 counter inconclusive, ELG1 repair inh inconclusive, RORg inh 1.1µM
CC(C)CCn1c(-c2nonc2N)nc2ccccc21	VP16 counter inconclusive, ELG1 repair inh 23µM, RORg inh 10µM
CCOC(=O)C(NC(=O)C1C(C)N1S(=O)(=O)c1ccc(C)cc1)C(=O)OCC (stereo unspecified)	none
CC(=O)Nc1nc(NC(=O)/C=C/c2ccccc2)n(-c2ccccc2)n1	VP16 counter 0.891µM, RORg inh 0.282µM
CCCCCCCc1n[nH]c(=S)n1Cc1ccccc1	VP16 counter inconclusive, RORg inh 1.3µM
CN(C(=S)NC1CCCCC1)C1(c2ccccc2Cl)CCCCC1=O (stereo unspecified)	VP16 counter inconclusive, RORg inh 12.6µM
COc1ccc(CNC(=O)[C@H](C)[C@H]2C[C@]2(C)[C@H](NC(=O)OCc2ccccc2)c2ccccc2)cc1OC	none (no result: B2AR arrestin, TSHR antagonist, ELG1 repair inh)
O=C(NC(=S)NCCSc1ccccc1)c1cccnc1	VP16 counter inconclusive, ELG1 repair inh inconclusive, RORg inh 13µM
O=c1cnc2cnc(OCc3ccccc3)nc2n1Cc1ccc(F)cc1	none (no result: B2AR arrestin, TSHR antagonist, ELG1 repair inh)
Cc1ccc(/C=N\Nc2nc3ccc(Cl)cc3[nH]2)o1	VP16 counter 13µM, ELG1 repair inh inconclusive, RORg inh 6.3µM
COCC(=O)N1CCC[C@@]2(CCN(Cc3ccc(C#N)cc3)C2)C1	none (no result: B2AR arrestin, TSHR antagonist, ELG1 repair inh)
Cc1ccc(C(=O)Nc2nc(-c3cc(Cl)sc3Cl)cs2)cc1	ELG1 repair inh 9.2µM
COc1ccc(C2c3ccc4ccccc4c3Oc3ncn(CCCN(C)C)c(=N)c32)cc1 (stereo unspecified)	VP16 counter inconclusive, ELG1 repair inh inconclusive, RORg inh 10µM
CCCN(CCC)CCNC(=O)c1cc2c(-c3ccccc3F)nn(C)c2s1	none
Cc1ccc2c(c1)nnn2C1CCN(S(=O)(=O)c2ccc(C(=O)N3CC(C)CC(C)C3)cc2)CC1 (stereo unspecified)	ELG1 repair inh 21µM
O=C(OCC#CCSc1nnc(-c2cccc3ccccc23)s1)c1cccs1	none (no result: VP16 counter, ELG1 repair inh, RORg inh)
COc1cccc(C(=O)Nc2cccc3ccccc23)c1OC	ELG1 repair inh inconclusive
CCn1c2ccc(C)cc2c2n[nH]c(=S)nc21	VP16 counter 3.2µM
CC(C)(C)c1ccc(C(=O)NNC(=S)NC(=O)c2cccnc2)cc1	VP16 counter inconclusive, ELG1 repair inh inconclusive, RORg inh 2.8µM
CN[C@]1(C)[C@H]2CC[C@@H](C2)C1(C)C	none (no result: B2AR arrestin, TSHR antagonist, ELG1 repair inh)
Cn1c(=O)c2c(nc(N/N=C/c3ccc(OC(=O)c4ccco4)cc3)n2Cc2ccccc2)n(C)c1=O	VP16 counter inconclusive, ELG1 repair inh 21µM
COc1ccc(C2Nc3ccccc3C(=O)N2Cc2ccco2)cc1COc1ccc(NC(C)=O)cc1 (stereo unspecified)	ELG1 repair inh inconclusive
O=C(N/N=C/c1cccnc1)c1sc2ccccc2c1Cl	VP16 counter 25µM, RORg inh 13µM
CCC/C=C(\CCC)C(NC(=O)c1ccccc1)c1ccccc1 (stereo unspecified)	RORg inh inconclusive (no result: B2AR arrestin, TSHR antagonist, ELG1 repair inh)
CCCCCCCCC[n+]1cccc2c3ccccc3ccc21	VP16 counter 2.5µM, ELG1 repair inh inconclusive, RORg inh 8.9µM
CCc1c2c(nc3cccc(SC)c13)COC2	none (no result: B2AR arrestin, TSHR antagonist, ELG1 repair inh)
O=C(Nc1ccc(F)cc1)N(CCCN1CCOCC1)Cc1cc2cc3c(cc2[nH]c1=O)OCCO3	ELG1 repair inh inconclusive
O=C(N/N=C1/C[C@@H](O)[C@@H](O)[C@@H]2[C@@H]3C(=O)N(Cc4ccccc4)C(=O)[C@H]3CC[C@@H]12)OCc1ccccc1	none (no result: B2AR arrestin, TSHR antagonist, ELG1 repair inh)
O=[N+]([O-])c1c(NCCCO)cc(N2CCN(Cc3ccc4c(c3)OCO4)CC2)c2nonc12	VP16 counter 3.5µM, ELG1 repair inh 23µM, RORg inh 5µM
CC1(C)Cc2ccccc2C(CSc2ccccc2C(=O)O)=N1	none
Cc1ccc(-n2nnnc2SCC(=O)Nc2cccnc2Cl)cc1	VP16 counter 13µM, RORg inh inconclusive
Cc1ccc(C(C)(C)C)cc1	none (no result: B2AR arrestin, TSHR antagonist, ELG1 repair inh)
COC(=O)c1ccc(NC(=S)NC(=O)c2cccnc2)cc1	VP16 counter inconclusive, RORg inh inconclusive
O=C1[C@@H]2Cc3c([nH]c4ccccc34)C(c3ccccc3)N2C(=O)CN1C1CCN(Cc2ccccc2)CC1 (stereo partly specified)	VP16 counter inconclusive, RORg inh 2.8µM
O=C(/C=C/c1ccccc1)c1cc(Br)ccc(=O)c1O	VP16 counter inconclusive, TSHR antagonist -85, ELG1 repair inh inconclusive, RORg inh inconclusive
COc1ccc(-c2cnc(N)n2C)cc1	none
Cc1ccc2c(c1)C=CC(C#N)N2C(=O)c1ccccc1 (stereo unspecified)	none
C/C(=N\NC(=O)c1cc(Cl)ccc1O)c1ccc(Br)s1	VP16 counter 2.5µM, ELG1 repair inh inconclusive, RORg inh 6.3µM
COc1ccc(NC(=S)N(CCc2c(C)[nH]c3ccccc23)Cc2ccco2)cc1	ELG1 repair inh inconclusive, RORg inh inconclusive
N#CC1=C2SCN(c3ccccc3)CN2C(=O)CC1c1ccccc1Cl (stereo unspecified)	VP16 counter inconclusive, RORg inh inconclusive
Cc1ccc(S(=O)(=O)N2CCN(CC(O)COc3ccccc3)CC2)cc1 (stereo unspecified)	none
NC(=O)C1Cc2ccccc2CN1S(=O)(=O)c1ccc(Cl)s1 (stereo unspecified)	none
CNC(=S)NN(c1ccccc1)c1ccccc1	VP16 counter inconclusive, RORg inh 18µM
CCCCn1c(/C=C/c2ccco2)nc2ccccc21	VP16 counter inconclusive, ELG1 repair inh inconclusive, RORg inh 13µM
O=C(c1ccco1)N1N=C(c2ccc(Br)cc2)CC1(O)C(F)(F)F (stereo unspecified)	VP16 counter inconclusive, ELG1 repair inh inconclusive, RORg inh 7.08µM
CC(C)(C)N=C1NN=C(c2cc3ccccc3o2)CS1	VP16 counter inconclusive, ELG1 repair inh inconclusive, RORg inh 6.3µM
CCOc1cc(-c2nc(-c3ccccc3)c(-c3cc([N+](=O)[O-])ccc3C)[nH]2)ccc1O	RORg inh inconclusive (no result: B2AR arrestin, TSHR antagonist, ELG1 repair inh)
